Data: the GenesisPotency data set
Out of some 290,000 compounds screened, about 3,000 (1%) were called active. Rule as the data show it: active = inhibition mostly above about 36% (no sharp cut-off); inactive = mostly below about 34%. The sample as a whole holds a higher share of actives than the screen did.

target: T1, Nucleotide-binding oligomerization domain-containing protein 1, Homo sapiens (UniProt Q9Y239); experiment: inhibition of NOD1-driven NF-kB reporter – cell-based, luminescence, uHTS, primary screen (AID 1578)
T1 sequence (whole entry): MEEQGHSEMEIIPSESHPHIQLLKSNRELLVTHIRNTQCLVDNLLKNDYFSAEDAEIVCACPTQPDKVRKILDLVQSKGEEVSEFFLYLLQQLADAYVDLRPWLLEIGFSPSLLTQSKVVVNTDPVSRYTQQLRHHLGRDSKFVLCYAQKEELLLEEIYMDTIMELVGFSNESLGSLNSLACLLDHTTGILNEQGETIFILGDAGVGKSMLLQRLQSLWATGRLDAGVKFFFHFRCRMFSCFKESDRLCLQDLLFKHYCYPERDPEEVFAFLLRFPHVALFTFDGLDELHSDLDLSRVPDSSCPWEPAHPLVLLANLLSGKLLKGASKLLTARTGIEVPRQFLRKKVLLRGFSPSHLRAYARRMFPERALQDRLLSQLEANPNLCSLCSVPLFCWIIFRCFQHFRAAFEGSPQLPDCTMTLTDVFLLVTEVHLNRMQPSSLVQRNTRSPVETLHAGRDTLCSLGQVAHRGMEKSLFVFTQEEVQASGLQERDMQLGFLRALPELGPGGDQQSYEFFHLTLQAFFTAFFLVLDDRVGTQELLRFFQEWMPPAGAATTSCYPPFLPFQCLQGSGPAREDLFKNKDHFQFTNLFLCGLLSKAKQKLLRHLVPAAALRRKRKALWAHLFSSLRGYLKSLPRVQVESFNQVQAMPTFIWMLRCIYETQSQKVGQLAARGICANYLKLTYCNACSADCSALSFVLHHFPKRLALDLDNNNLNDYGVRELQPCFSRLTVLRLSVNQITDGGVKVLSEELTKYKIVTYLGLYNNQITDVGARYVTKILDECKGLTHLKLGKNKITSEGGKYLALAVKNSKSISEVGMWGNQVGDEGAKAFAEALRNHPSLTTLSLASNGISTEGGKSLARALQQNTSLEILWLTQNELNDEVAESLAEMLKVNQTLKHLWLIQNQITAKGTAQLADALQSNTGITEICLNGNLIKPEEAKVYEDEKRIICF

outcome, active:
COc1cccc(C(=O)Oc2c(Br)cc(Br)cc2/C=N/NC(=O)c2cc(C)[nH]n2)c1, COc1ccc2cc3c(N)nn(C(=O)Cc4c[nH]c5ccccc45)c3nc2c1, Cc1cccc(-n2c(SCC(=O)N3CCC(C(=O)O)CC3)nc3ccccc3c2=O)c1C, O=C(Nc1nnc(SCc2c(Cl)cccc2Cl)s1)c1cccc([N+](=O)[O-])c1, Cc1cc(C)c(C(=O)/C=C/c2ccc(C(C)C)cc2)c(=O)[nH]1, COc1cc(/C=C/C(=O)c2ccc(NS(=O)(=O)c3ccc(C)cc3)cc2)cc(OC)c1O, CC1=C(C(=O)OCc2ccc3c(c2)OCO3)C(c2ccc(Cl)cc2)NC(=O)N1 (stereo not drawn), COc1cccc(NC(=O)Nc2nc(-c3ccc(OC)c(OC)c3)cs2)c1, COc1cccc(C(=O)Nc2ccc3nc(N4CCN(c5ncccn5)CC4)cc(C)c3c2)c1OC, Cc1csc2ncnc(N3CCN(C(=S)Nc4ccc(F)cc4F)CC3)c12, COc1ccc2cc3c(N)nn(C(=O)c4cccc(F)c4)c3nc2c1, CCc1c(C)sc2nc(C(C)C)nc(SCC(=O)N3CCc4ccccc4C3)c12, COc1ccc(N=C2NC(=O)/C(=C/c3ccc(O)c(OC)c3)S2)cc1, Cc1cc(Br)ccc1NC(=O)c1cnc(N2CCN(c3ccccn3)CC2)c2ccccc12, CCOC(=O)c1sc(NC(=O)c2cc(-c3ccccc3C)nc3ccccc23)c(C#N)c1C, CC1=C(C(=O)OCc2ccc3c(c2)OCO3)C(c2ccccc2)NC(=O)N1 (stereo not drawn), COc1ccccc1N1CCN(C(=O)C2CCCN(S(=O)(=O)c3ccc4c(c3)oc(=O)n4C)C2)CC1 (stereo not drawn), O=[N+]([O-])c1ccc(O)c(-c2cc(C(F)(F)F)nc(-c3ccccc3)n2)c1, O=C(Nc1ccccc1)C1=C(c2ccccc2)S(=O)(=O)CCS1(=O)=O, CCn1c(=O)c2c(cnn2C)c2ccccc21, COc1ccc(CNc2ncnc3ccccc23)cc1, COc1ccc(-c2csc(NC(=O)c3ccccc3NS(=O)(=O)c3ccc(C)cc3)n2)cc1, O=C(Nc1nc(-c2ccccc2)cs1)c1ccc2c(=O)n3c(nc2c1)CCCCC3, CC1CCCCN1c1ncnc(N)c1[N+](=O)[O-] (stereo not drawn), Cc1cccc(C(=O)NNC2=C(C(=O)C(F)(F)F)CCC2)c1O, O=C(Nc1ccc([N+](=O)[O-])cc1)Nc1nc(-c2ccc(Cl)s2)cs1, O=C(CSc1n[nH]c(-c2ccccn2)n1)Nc1cccc(Cl)c1, Cc1[nH]c2ccccc2c1C(=O)CCl, O=C(c1nnsc1S(=O)(=O)c1ccc(Cl)cc1)N1CCOCC1, C=CCSc1nc2ccccc2n1C(=O)/C=C/c1ccc(OC)c(OC)c1, Cc1nc2ccc(NS(=O)(=O)c3ccc(F)c(C)c3)cc2[nH]1, Cc1ccc(NC(=O)c2cnc(N3CCN(c4ccccn4)CC3)c3ccccc23)c(Br)c1, Cc1ccc(C(=O)NC(=C(Cl)Cl)S(=O)(=O)c2ccccc2)cc1, N#CC(C#N)=C(Nc1ccc(F)cc1)SCc1cccc(Br)c1, C/C(=N\NC(=O)C(C)Oc1ccc([N+](=O)[O-])cc1)c1ccccn1 (stereo not drawn), NC(=O)c1sc2nc3c(c(-c4ccccc4)c2c1N)CCC3, O=C(CCCc1nc(-c2ccc(Cl)cc2)no1)NC1CCCC1, O=C(Nc1ccc(N2CCN(c3ncccc3C(F)(F)F)CC2)nc1)c1cccs1, Nc1c(Cl)ncnc1N/N=C/c1ccccn1, CCCCOC(=O)c1[nH]c2c(c1C)C(=O)CC(c1cc(OC)c(OC)c(OC)c1)C2 (stereo not drawn), S=C(NNc1ccnc2cc(Cl)ccc12)Nc1ccccc1Cl, CCCCCn1c(SCCc2ccccc2)nc2c1c(=O)[nH]c(=O)n2C, O=C(CCl)N(c1ccccc1)c1ccccc1, CCN(CC)S(=O)(=O)c1cccc(-n2c(O)c(C=Nc3ccccc3C(=O)O)c3ccccc3c2=O)c1, CC(C)c1ccc(-c2nnn(CCC(=O)O)n2)cc1, O=C(CSc1nnc2c(n1)[nH]c1ccccc12)NC1CCCCC1, CCCCn1c(SCC(=O)Nc2nnc(CC)s2)nc2c1c(=O)n(C)c(=O)n2C, CN(C)S(=O)(=O)N1CCC(Oc2cccc(C(=O)NC3CCCCCC3)c2)CC1, CC(=O)c1c(O)c(C)c(O)c2c1OC1=CC(=O)C(C(C)=O)C(=O)[C@@]12C (stereo partly drawn), O=C(Nc1nc(-c2cccs2)cs1)c1ccc(S(=O)(=O)N2CCCC2)cc1, Cn1cc([N+](=O)[O-])c(C(=O)Nc2nc(-c3ccc(Cl)cc3)cs2)n1, Cc1ccc2c(C(=O)CCl)c(C)[nH]c2c1, Cc1ccc2[nH]c3c(N4CCN(Cc5ccccc5)CC4)ncnc3c2c1, COc1cccc(C(=O)N/N=C(/c2ccccc2)c2ccccn2)c1, O=C(Nc1ccc(Cl)c(Cl)c1)Nc1ccccc1NS(=O)(=O)c1cccs1, Cc1c(C)c2ccc(OCC(=O)Nc3ccccn3)c(C)c2oc1=O, Cc1csc2ncnc(N3CCN(C(=S)Nc4ccc(C(F)(F)F)cc4)CC3)c12, Cc1ccc2c(c1)[nH]c1c(N3CCN(Cc4ccccc4)CC3)ncnc12, C/C(=N\NC(=O)c1ccc(F)cc1)c1ccccn1, Cc1ccc(S(=O)(=O)c2ncccc2[N+](=O)[O-])cc1, Cc1cccnc1Nc1nc(-c2ccccn2)cs1, Br.CCCCCCCCn1ccc(=N)cc1, COc1ccc(CCNc2ncnc3sccc23)cc1OC, CCCN(CC(=O)Nc1ccccc1C)C(=O)CCl, CCN(c1ccc(OC)cc1)c1ncnc2nc[nH]c12, Cc1ccc2[nH]c3c(N4CCc5ccccc5C4)ncnc3c2c1, COc1ccc(-c2cc3nc(CCl)[nH]c(=O)c3s2)cc1, O=C(Nc1nnc(-c2ccc(F)cc2)o1)c1cccc([N+](=O)[O-])c1, Cn1cc([N+](=O)[O-])c(C(=O)Nc2cc(Oc3ccccc3)cc([N+](=O)[O-])c2)n1, O=C(COc1ccc(Br)cc1Cl)NC(=S)N1CCc2ccccc21, Cc1ccc(Cc2cnc(N3C(=N)SC(C)C3=O)s2)cc1 (stereo not drawn), CN1C(=O)/C(=C/c2ccccc2Cl)Sc2ccc(C(=O)N3CCCC3)cc21, O=C(CCl)N1c2ccccc2OCC1c1ccccc1 (stereo not drawn), C[C@@H]1C[C@@H]2O[C@H]2/C=C\C=C\C(=O)Cc2c(Cl)c(O)cc(O)c2C(=O)O1, Cc1cc(C(=O)NC2CCCc3c2cnn3-c2ccc(C)c(C)c2)n(C)n1 (stereo not drawn), CCN(Cc1ccccc1)S(=O)(=O)c1ccc(C(=O)Nc2nnc(C3CC3)o2)cc1, CNC(=O)c1nnsc1S(=O)(=O)c1ccc(Cl)cc1, CCCOc1cccc(-c2cc(C(=O)N/N=C/c3ccccn3)c3ccccc3n2)c1, C(=N\Nc1nc2ccccc2s1)/c1ccccn1, O=C(COc1ccc2c(-c3ccccc3)cc(=O)oc2c1)Nc1ccc(CCO)cc1, COc1ccc(C(=O)CN2C(=O)c3ccccc3S2(=O)=O)cc1, CC1(C)CC(N2CCN(C(c3ccccc3)c3ccccc3)CC2)=CC(=[N+]2CCCCC2)C1.[I-], CC(C)N1C(=O)/C(=C/c2nc3ccccc3c(=O)n2-c2ccccc2)c2ccccc21, O=c1oc2ccc(Br)cc2cc1S(=O)(=O)c1ccc(F)cc1, Cc1ccc2nc(NC(=O)CSCC(=O)OCC(=O)c3ccc(Br)cc3)sc2c1, Cc1nc(N)c(C#N)c(-c2cccnc2)c1-c1ccccc1, NC(=S)N/N=C\c1c(OCc2ccccc2Cl)ccc2ccccc12, C/C(=N\NC(=O)Cc1ccc(Cl)cc1)c1ccccn1, Cc1ccc(NC(=O)C2=C(c3ccccc3)S(=O)(=O)CCS2(=O)=O)cc1, COc1ccc(N(C(=O)CCl)C(C(=O)NC2CCCCC2)c2cccnc2)cc1 (stereo not drawn), S=C(Nc1ccc(Cl)c(Cl)c1)NC1CCCCC1, CC(C)(C)C(=O)/C(=C/c1ccc(Cl)cc1)n1cncn1, COc1cccc(N(C(=O)CCl)C(C(=O)NCCc2ccccc2)c2cccs2)c1 (stereo not drawn), COc1ccc(-c2csc3ncnc(NCCN4CCOCC4)c23)cc1, Cc1ccc(NC(=O)O/N=C/c2c(C)nn(C(C)(C)C)c2C)cc1Cl, CN(C)/C=C/c1c([N+](=O)[O-])c2ccc(O)cc2n1-c1ccccc1, COc1ccc(C(=O)N/N=C(\C)c2ccccn2)cc1OC, COCC1CCN(C(=O)c2cc(COc3cccc4cnccc34)on2)CC1, COc1ccccc1N1CCN(c2nc(C)nc3c2oc2ccccc23)CC1.Cl, CC(=O)n1cc(N(C(=O)CCl)c2ccccc2)c2ccccc21, Cc1ccnc(NC(=O)Cc2ccc(-c3ccccc3)cc2)c1, O=C(CCl)N(Cc1ccccc1)c1ccccc1, Br.CCCCCCCCCn1ccc(=N)cc1, Cc1ccc(OCC(=O)c2cc(C)n(Cc3cccs3)c2C)c([N+](=O)[O-])n1, Cl.c1ccc(CNc2ncnc3ccccc23)cc1, COc1cccc(Nc2nc(NCCO)c3ccccc3n2)c1.Cl, O=c1cc(CSc2nnc(-c3cccs3)n2Cc2ccccc2)nc2sc3ccccc3n12, CSCc1nnc(NC(=O)c2ccc(S(=O)(=O)N(CC(C)C)CC(C)C)cc2)o1, Br.CCCCCCCCCn1c2c(c(=N)c3c1CCC3)CCCC2, Cc1ccccc1Oc1cc(-n2ncc(Cl)c(Cl)c2=O)ncn1, COc1ccc(-c2cc(=O)oc3cc(OC(=O)C4CCCCC4)c(Cl)cc23)cc1, O=C(NC1CCCCC1)N1CCN(c2nc(-c3ccccc3)cs2)CC1, O=C(c1cc(COc2cccc3cnccc23)on1)N1CCCC(CCCO)C1 (stereo not drawn)
